Reference: PubChem BioAssay (NCI)
About 83,000 compounds went through this panel and 20% of them were active in at least one assay; those are over-represented in the sample as a whole.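 Compound tested at a single concentration for 48 hours in 96-well plates; a percent growth value below 10 was scored as active.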 Unmarked numbers belong to inactive results. The source made the active and inactive calls.

Test system: RPMI-8226 leukemia
Experiment: NCI-60 one-dose screen, 48 h (100 = growth as untreated, 0 = no growth, -100 = all killed)
Settings: 10 µM unless noted
Method: Growth inhibition of the RPMI-8226 human tumor cell line is measured as a screen for anti-cancer activity. Cells are grown in 96 well plates and exposed to the test compound for 48 hours. Compounds are tested at a single concentration, which is 10^-5 M for most compounds. The reported endpoint is percent growth (GI% or GIPRCNT), where numbers from 0 - 100% represent growth inhibition, and numbers from -100% - 0 represent cell death. For example, a value of 40 represents 60% growth inhibition. A value of 0 means no net growth occurred over the course of the experiment. A value of -40 indicates 40% of cells at the beginning of the experiment died by the end of the experiment. A value of -100 means all cells are dead at the end of the experiment.
NCI-60 Human Tumor Cell Lines Screen was performed using the standard one-dose NCI protocol, which is described in more detail at https://dtp.cancer.gov/discovery_development/nci-60/default.htm.
Compounds with GIPRCNT values below 10 were considered active. Activity score was based on GIPRCNT using the following formula: […]
Score is 0 for GIPRCNT values of 100 or above, 50 for GIPRCNT values of 0, and 100 for GIPRCNT values of -100.

How did the growth turn out when `CCCCCCNC(=O)Oc1ccc(/C(=C(\C)c2ccc(Cl)cc2)c2ccc(OCCCN(C)C)cc2)cc1` was run?
The growth was 79%.

How did the growth turn out when `COc1ccc(/C=C/c2c(C(=O)/C=C/c3ccc(Cl)cc3)c(C)nc3ccccc23)cc1` was run?
Its growth is -28.6% (active).

For `O=C(CSc1nccc(Nc2ccc(S(=O)(=O)Nc3nccs3)cc2)n1)c1ccc(C(F)(F)F)cc1`, which growth is on record?
The growth was 104%.

Which growth does the source give for `C[C@]12CC[C@@H]3c4cc(OC(F)F)c(OS(N)(=O)=O)cc4CC[C@H]3[C@@H]1CC[C@@H]2OS(N)(=O)=O` here?
Its growth is 39.3%.

Which growth does the source give for `Cc1cc(=O)oc2cc(OC(=O)CN3CCN(C)CC3)ccc12` here?
Its growth is 103%.

Which growth does the source give for `CCN1C(=O)N(CC)C2Nn3c(s/c(=C4\C(=O)N(CC(C)C)c5ccccc54)c3=O)=NC21` (stereo not given) here?
Its growth is 50.6%.

Which growth does the source give for `CCc1ccc2nc(NC(=O)Cc3csc(NC(=O)c4ccco4)n3)sc2c1` here?
The growth was 55.8%.

`O=C1NC(=O)C(c2ccccc2)(c2ccccc2)N1Cc1cn(-c2c3ccccc3nc3ccccc23)nn1` was tested. Which growth did it give?
Its growth is 72.4%.

Which growth does the source give for `N#Cc1c(Nc2cccc(Cl)c2)sc(C(=O)c2cc3cc(Cl)ccc3o2)c1N` here?
The growth was 56.8%.

For `CCCCNc1nc(NN2C(=O)c3cccc4cccc(c34)C2=O)nc(-n2cnc3ccccc32)n1`, which growth is on record?
The growth was 86.9%.

`O=C1c2ccccc2NC(n2sc3ccccc3c2=O)N1c1ccccc1` (stereo not given) was tested. Which growth did it give?
Its growth is 101%.

How did the growth turn out when `CCCCCCN(CCCCCC)c1ccc(/C=C2/SC(=O)NC2=O)c(C)c1` was run?
Its growth is 65.5%.

How did the growth turn out when `Cn1cc(C(=O)c2nc(-c3cn(C)c4ccc(F)cc34)no2)c2cc(F)ccc21` was run?
Its growth is 91.1%.

With `O=C(/C=C/c1ccc([N+](=O)[O-])o1)NNC(=O)c1cc2ccccc2cc1O` as the molecule, how does the growth read?
Its growth is -6.98% (active).

With `O=C(CCCCCCSc1nc(-c2ccccc2)cc(-c2ccccc2)n1)NO` as the molecule, how does the growth read?
Its growth is 7.64% (active).

With `CSc1ncccc1C(=O)OCC(=O)Nc1oc(C)c2c(C)n[nH]c(=O)c12` as the molecule, how does the growth read?
The growth was 72.8%.

With `Cn1cc(-c2ccc3cc(-c4ccc(CC(=O)Nc5cc(C(C)(C)C)nn5C)cc4)cnc3c2)cn1` as the molecule, how does the growth read?
The growth was 3.3% (active).

For `BrCCCc1n(Cc2ccc3ccccc3c2)c2ccccc2[n+]1Cc1ccc2ccccc2c1`, which growth is on record?
The growth was -58.8% (active).

For `NC(=O)Nc1ccc2ncnc(Nc3ccc(Cl)cc3)c2c1`, which growth is on record?
Its growth is 101%.

How did the growth turn out when `COc1ccc2c(c1)c(-c1nn3cc(-c4cccs4)nc3s1)cn2C` was run?
The growth was 68.8%.

For `CCc1ccc(Oc2c(-c3ccc(OCc4ccc(Cl)cc4)cc3O)nn(C)c2C(F)(F)F)cc1`, which growth is on record?
The growth was -16.8% (active).

`Cc1ccc(C(=O)NN2C(=O)CSC2c2ccc(Cl)cc2)cn1` (stereo not given) was tested. Which growth did it give?
Its growth is 113%.

`COc1ccc2c(c1)c(-c1ccc(-c3cn(C)c4ccc(OC)cc34)o1)cn2C` was tested. Which growth did it give?
Its growth is 25.5%.

`COc1ccc(C(=O)n2nc(-c3ccccc3)nc2N)cc1OC` was tested. Which growth did it give?
The growth was 92.1%.

With `O=C(S)CNC(=O)c1ccccc1` as the molecule, how does the growth read?
The growth was 94.5%.

`CCCCCCNC(=O)Oc1ccc(/C(=C(\C)c2ccc(OC)cc2)c2ccc(OCCN3CCCCC3)cc2)cc1` was tested. Which growth did it give?
Its growth is 44.7%.

With `O=C(N/N=C/c1c(Cl)cccc1Cl)c1ccc(C(F)(F)F)nc1Nc1cccc(C(F)(F)F)c1` as the molecule, how does the growth read?
The growth was 13.8%.

For `O=c1n(Cc2ccc3ccccc3c2)ccn1Cc1ccc2ccccc2c1`, which growth is on record?
Its growth is 104%.

`COc1nc2ccc(C)cc2cc1-c1nc2c(cnn2-c2ccc(Br)cc2)c(=O)[nH]1` was tested. Which growth did it give?
Its growth is 33.2%.

How did the growth turn out when `CCN(CC)c1ccc(C2=NN(C(C)=O)C(c3cc(OC)c(OC)c(OC)c3)C2)cc1` (stereo not given) was run?
The growth was 2.54% (active).

`Cc1ccc(S(=O)(=O)Oc2ccc(NC(=O)c3ccc(Cl)cc3)cc2)cc1` was tested. Which growth did it give?
The growth was 97.6%.

With `Cc1ccc(-c2nc3c(c(-c4ccccc4)nn3-c3ccccc3)c(-c3ccc(O)cc3)c2C#N)cc1` as the molecule, how does the growth read?
The growth was 21.4%.

Which growth does the source give for `c1ccc(Nc2cc(-c3cccnc3)[nH]n2)cc1` here?
The growth was 103%.

`COc1ccc(/C=N/Nc2cc(=O)[nH]c3ccc(Cl)cc23)cc1` was tested. Which growth did it give?
The growth was 36.6%.

`N#Cc1c(-c2ccccc2)nc(SCC(=O)Nc2nc(-c3ccc(Cl)cc3)cs2)[nH]c1=O` was tested. Which growth did it give?
Its growth is 92.5%.

With `OC(c1ccccc1)C(NC(Cc1ccccc1)c1ccccc1)c1ccccc1` (stereo not given) as the molecule, how does the growth read?
The growth was 73.6%.

`COc1cc(/C=N/NC(=O)c2ccc(C)nc2)cc(OC)c1OC` was tested. Which growth did it give?
The growth was 121%.

`CN1CCN(c2ccc(-c3cc4c(Nc5ccc(F)c(Cl)c5)ncnn4c3)cc2)CC1` was tested. Which growth did it give?
The growth was 13.1%.

`CC(=O)N1N=C(c2ccc(Nc3nc(Nc4ccc(F)cc4)nc(Nc4ccc(Cl)cc4)n3)cc2)CC1c1ccc(Cl)cc1` (stereo not given) was tested. Which growth did it give?
The growth was 82.7%.

`COc1ccc(OC)c(/C=C/c2nnc(Nc3ccccc3)o2)c1` was tested. Which growth did it give?
The growth was 103%.
